Article PMC7862700, “An all-to-all approach to the identification of sequence-specific readers for epigenetic DNA modifications on cytosine”

Columns and labels:
Experiment in all cases: DAPPL (digital affinity profiling via proximity ligation, sequencing); 10 mM Tris-HCl pH 7.5, 50 mM NaCl, 1 mM DTT, 4% glycerol, room temperature, 30 min; GST-TFs on glutathione beads, 16-mer random dsDNA library, 0.1% formaldehyde crosslink after washing; high values mean tight binding
Settings in all cases: protein: recombinant; tags: N-terminal GST; dsDNA, one strand shown
[1] = target: T1, ERF (Homo sapiens, UniProt P50548 1-548)
T1 sequence: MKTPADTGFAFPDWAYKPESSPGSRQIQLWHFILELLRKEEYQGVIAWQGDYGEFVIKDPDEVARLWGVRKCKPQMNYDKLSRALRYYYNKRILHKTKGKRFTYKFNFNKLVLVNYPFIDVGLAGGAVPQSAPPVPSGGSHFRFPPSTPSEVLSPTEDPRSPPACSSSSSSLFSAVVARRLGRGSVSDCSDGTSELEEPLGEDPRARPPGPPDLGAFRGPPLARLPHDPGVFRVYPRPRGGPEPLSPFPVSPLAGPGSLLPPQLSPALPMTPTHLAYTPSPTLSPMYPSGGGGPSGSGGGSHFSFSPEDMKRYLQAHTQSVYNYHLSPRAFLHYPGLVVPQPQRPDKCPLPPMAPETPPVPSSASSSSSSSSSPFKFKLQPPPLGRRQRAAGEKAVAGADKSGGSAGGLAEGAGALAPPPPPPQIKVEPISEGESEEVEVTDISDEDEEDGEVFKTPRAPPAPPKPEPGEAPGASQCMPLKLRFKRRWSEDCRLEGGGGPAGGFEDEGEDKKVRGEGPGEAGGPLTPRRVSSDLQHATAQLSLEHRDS
Summary of the method: (§1)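 Pools of DNA-barcoded human transcription factors, expressed in yeast as GST fusions on glutathione beads and combined with a tag-only sample, were incubated with 200 nmole of a 16-mer random double-stranded DNA library. Incubation took 30 min at room temperature in Tris/NaCl/DTT/glycerol buffer and was followed by washing, 0.1% formaldehyde crosslinking, proximity ligation (BsaI/T4 ligase, 1 h, 37 °C), PCR amplification and sequencing on an Illumina NextSeq500. Binding signal is the ratio of a hexamer's read frequency for a factor to its frequency for the tag-only sample.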

[2] = target: T2, ETV3L (Homo sapiens, UniProt Q6ZN32 1-361)
T2 sequence: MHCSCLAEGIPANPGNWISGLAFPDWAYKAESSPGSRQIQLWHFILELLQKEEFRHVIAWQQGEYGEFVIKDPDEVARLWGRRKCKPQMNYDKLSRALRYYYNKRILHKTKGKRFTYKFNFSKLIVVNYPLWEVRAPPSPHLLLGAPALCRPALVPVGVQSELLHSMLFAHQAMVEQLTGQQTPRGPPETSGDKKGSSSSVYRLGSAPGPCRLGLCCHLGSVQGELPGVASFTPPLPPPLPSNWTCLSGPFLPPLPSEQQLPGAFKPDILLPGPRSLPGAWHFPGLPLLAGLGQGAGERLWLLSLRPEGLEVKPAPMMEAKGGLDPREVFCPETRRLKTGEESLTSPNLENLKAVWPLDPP
Summary of the method: as §1

[3] = target: T3, ETS2 (Homo sapiens, UniProt P15036 1-469)
T3 sequence: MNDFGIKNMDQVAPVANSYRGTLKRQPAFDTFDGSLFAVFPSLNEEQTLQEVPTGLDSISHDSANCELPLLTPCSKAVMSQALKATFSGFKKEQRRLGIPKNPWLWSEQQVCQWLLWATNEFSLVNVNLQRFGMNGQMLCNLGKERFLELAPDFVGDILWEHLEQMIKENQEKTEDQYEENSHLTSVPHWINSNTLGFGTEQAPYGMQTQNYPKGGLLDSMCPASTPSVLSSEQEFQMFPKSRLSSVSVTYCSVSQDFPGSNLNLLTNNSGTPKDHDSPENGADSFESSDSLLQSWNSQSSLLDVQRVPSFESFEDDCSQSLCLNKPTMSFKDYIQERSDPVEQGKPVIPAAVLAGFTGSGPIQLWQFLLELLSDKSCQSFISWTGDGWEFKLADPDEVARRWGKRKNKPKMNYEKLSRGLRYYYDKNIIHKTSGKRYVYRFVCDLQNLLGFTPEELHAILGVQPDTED
Summary of the method: as §1

[4] = target: T4, SPDEF (Homo sapiens, UniProt O95238 1-335)
T4 sequence: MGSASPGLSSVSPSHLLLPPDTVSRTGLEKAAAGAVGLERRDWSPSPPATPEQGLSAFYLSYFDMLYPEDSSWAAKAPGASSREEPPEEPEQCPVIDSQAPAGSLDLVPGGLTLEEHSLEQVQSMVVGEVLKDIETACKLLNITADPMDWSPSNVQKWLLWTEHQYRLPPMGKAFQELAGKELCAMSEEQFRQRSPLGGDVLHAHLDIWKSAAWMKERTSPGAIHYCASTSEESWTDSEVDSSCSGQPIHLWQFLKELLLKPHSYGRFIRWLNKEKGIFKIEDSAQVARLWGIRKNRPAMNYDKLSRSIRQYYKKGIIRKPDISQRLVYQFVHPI
Summary of the method: as §1

[5] = target: T5, ETV7 (Homo sapiens, UniProt Q9Y603 1-341)
T5 sequence: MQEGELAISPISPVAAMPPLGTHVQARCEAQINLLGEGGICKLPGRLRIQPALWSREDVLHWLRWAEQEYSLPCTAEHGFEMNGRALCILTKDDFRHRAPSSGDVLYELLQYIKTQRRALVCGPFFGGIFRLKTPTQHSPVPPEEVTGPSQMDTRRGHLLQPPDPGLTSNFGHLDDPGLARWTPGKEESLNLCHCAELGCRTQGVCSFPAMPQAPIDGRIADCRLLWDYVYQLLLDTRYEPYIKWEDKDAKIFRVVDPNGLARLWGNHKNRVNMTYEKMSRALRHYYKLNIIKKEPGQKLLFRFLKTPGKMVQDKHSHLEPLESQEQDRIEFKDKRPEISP
Summary of the method: as §1

[6] = target: T6, ELF5 (Homo sapiens, UniProt Q9UKW6-2 1-255)
T6 sequence: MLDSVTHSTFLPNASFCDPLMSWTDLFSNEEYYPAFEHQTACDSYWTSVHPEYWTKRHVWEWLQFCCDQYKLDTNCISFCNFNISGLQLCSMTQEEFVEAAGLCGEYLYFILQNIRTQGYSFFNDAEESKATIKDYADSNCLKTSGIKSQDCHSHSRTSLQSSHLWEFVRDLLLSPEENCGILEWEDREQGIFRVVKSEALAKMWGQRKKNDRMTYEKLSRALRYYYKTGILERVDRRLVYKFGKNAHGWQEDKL
Summary of the method: as §1

[7] = target: T7, ETV3 (Homo sapiens, UniProt P41162-2 1-143)
T7 sequence: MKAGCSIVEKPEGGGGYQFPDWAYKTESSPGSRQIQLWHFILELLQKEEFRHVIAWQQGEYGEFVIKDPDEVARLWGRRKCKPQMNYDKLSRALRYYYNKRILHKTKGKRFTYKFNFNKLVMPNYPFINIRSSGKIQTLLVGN
Summary of the method: as §1

[8] = target: ETV6 (Homo sapiens, UniProt P41212 1-452)
Summary of the method: as §1

Chain of ETV6 (P41212 whole entry): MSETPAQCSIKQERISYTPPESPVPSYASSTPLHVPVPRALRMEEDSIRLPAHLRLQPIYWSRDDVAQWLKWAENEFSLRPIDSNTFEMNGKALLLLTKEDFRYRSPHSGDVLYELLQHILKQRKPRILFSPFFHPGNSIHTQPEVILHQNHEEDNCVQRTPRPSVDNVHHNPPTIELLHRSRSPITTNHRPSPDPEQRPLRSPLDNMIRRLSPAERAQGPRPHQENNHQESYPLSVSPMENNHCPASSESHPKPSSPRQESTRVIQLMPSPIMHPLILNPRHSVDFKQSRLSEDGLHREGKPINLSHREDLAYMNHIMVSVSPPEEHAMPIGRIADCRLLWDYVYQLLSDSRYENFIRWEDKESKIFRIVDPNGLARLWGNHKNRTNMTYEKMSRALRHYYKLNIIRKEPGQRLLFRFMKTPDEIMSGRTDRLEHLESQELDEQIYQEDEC

Sequence | binding signal [1] | binding signal [2] | binding signal [3] | binding signal [4] | binding signal [5] | binding signal [6] | binding signal [7] | binding signal [8]
ACAAAT | 1.3 fold enrichment (6-mer frequency, TF over GST control) | 1.15 fold enrichment (6-mer frequency, TF over GST control) | 1.16 fold enrichment (6-mer frequency, TF over GST control) | 1.1 fold enrichment (6-mer frequency, TF over GST control) | 1.14 fold enrichment (6-mer frequency, TF over GST control) | 1.13 fold enrichment (6-mer frequency, TF over GST control) | 1.1 fold enrichment (6-mer frequency, TF over GST control) | 1.17 fold enrichment (6-mer frequency, TF over GST control)
TCCGGC | 2.13 fold enrichment (6-mer frequency, TF over GST control) | 2.23 fold enrichment (6-mer frequency, TF over GST control) | 2.08 fold enrichment (6-mer frequency, TF over GST control) | 3.14 fold enrichment (6-mer frequency, TF over GST control) | 1.95 fold enrichment (6-mer frequency, TF over GST control) | 2.67 fold enrichment (6-mer frequency, TF over GST control) | 2.32 fold enrichment (6-mer frequency, TF over GST control) | 2.28 fold enrichment (6-mer frequency, TF over GST control)
TCCTCG | 1.48 fold enrichment (6-mer frequency, TF over GST control) | 1.57 fold enrichment (6-mer frequency, TF over GST control) | 1.35 fold enrichment (6-mer frequency, TF over GST control) | 1.33 fold enrichment (6-mer frequency, TF over GST control) | 1.49 fold enrichment (6-mer frequency, TF over GST control) | 1.93 fold enrichment (6-mer frequency, TF over GST control) | 1.5 fold enrichment (6-mer frequency, TF over GST control) | 1.48 fold enrichment (6-mer frequency, TF over GST control)
GTCTCG | 1.29 fold enrichment (6-mer frequency, TF over GST control) | 1.29 fold enrichment (6-mer frequency, TF over GST control) | 1.37 fold enrichment (6-mer frequency, TF over GST control) | 1.09 fold enrichment (6-mer frequency, TF over GST control) | 1.28 fold enrichment (6-mer frequency, TF over GST control) | 1.26 fold enrichment (6-mer frequency, TF over GST control) | 1.33 fold enrichment (6-mer frequency, TF over GST control) | 1.32 fold enrichment (6-mer frequency, TF over GST control)
TACTGT | 1.2 fold enrichment (6-mer frequency, TF over GST control) | 1.15 fold enrichment (6-mer frequency, TF over GST control) | 1.16 fold enrichment (6-mer frequency, TF over GST control) | 1.11 fold enrichment (6-mer frequency, TF over GST control) | 1.04 fold enrichment (6-mer frequency, TF over GST control) | 1.14 fold enrichment (6-mer frequency, TF over GST control) | 1.13 fold enrichment (6-mer frequency, TF over GST control) | 1.1 fold enrichment (6-mer frequency, TF over GST control)
CTTTTC | 1.33 fold enrichment (6-mer frequency, TF over GST control) | 1.48 fold enrichment (6-mer frequency, TF over GST control) | 1.33 fold enrichment (6-mer frequency, TF over GST control) | 1.49 fold enrichment (6-mer frequency, TF over GST control) | 1.49 fold enrichment (6-mer frequency, TF over GST control) | 1.58 fold enrichment (6-mer frequency, TF over GST control) | 1.69 fold enrichment (6-mer frequency, TF over GST control) | 1.57 fold enrichment (6-mer frequency, TF over GST control)
CTACCA | 1.26 fold enrichment (6-mer frequency, TF over GST control) | 1.21 fold enrichment (6-mer frequency, TF over GST control) | 1.26 fold enrichment (6-mer frequency, TF over GST control) | 1.23 fold enrichment (6-mer frequency, TF over GST control) | 1.29 fold enrichment (6-mer frequency, TF over GST control) | 1.26 fold enrichment (6-mer frequency, TF over GST control) | 1.21 fold enrichment (6-mer frequency, TF over GST control) | 1.26 fold enrichment (6-mer frequency, TF over GST control)
ATGTTT | 1.46 fold enrichment (6-mer frequency, TF over GST control) | 1.48 fold enrichment (6-mer frequency, TF over GST control) | 1.29 fold enrichment (6-mer frequency, TF over GST control) | 1.37 fold enrichment (6-mer frequency, TF over GST control) | 1.46 fold enrichment (6-mer frequency, TF over GST control) | 1.47 fold enrichment (6-mer frequency, TF over GST control) | 1.47 fold enrichment (6-mer frequency, TF over GST control) | 1.47 fold enrichment (6-mer frequency, TF over GST control)
ACATCT | 1.24 fold enrichment (6-mer frequency, TF over GST control) | 1.24 fold enrichment (6-mer frequency, TF over GST control) | 1.27 fold enrichment (6-mer frequency, TF over GST control) | 1.26 fold enrichment (6-mer frequency, TF over GST control) | 1.49 fold enrichment (6-mer frequency, TF over GST control) | 1.3 fold enrichment (6-mer frequency, TF over GST control) | 1.17 fold enrichment (6-mer frequency, TF over GST control) | 1.29 fold enrichment (6-mer frequency, TF over GST control)
ATCTAA | 1.2 fold enrichment (6-mer frequency, TF over GST control) | 1.19 fold enrichment (6-mer frequency, TF over GST control) | 1.2 fold enrichment (6-mer frequency, TF over GST control) | 1.11 fold enrichment (6-mer frequency, TF over GST control) | 1.22 fold enrichment (6-mer frequency, TF over GST control) | 1.17 fold enrichment (6-mer frequency, TF over GST control) | 1.24 fold enrichment (6-mer frequency, TF over GST control) | 1.17 fold enrichment (6-mer frequency, TF over GST control)
TGACCG | 1.41 fold enrichment (6-mer frequency, TF over GST control) | 1.41 fold enrichment (6-mer frequency, TF over GST control) | 1.55 fold enrichment (6-mer frequency, TF over GST control) | 1.44 fold enrichment (6-mer frequency, TF over GST control) | 1.49 fold enrichment (6-mer frequency, TF over GST control) | 1.4 fold enrichment (6-mer frequency, TF over GST control) | 1.53 fold enrichment (6-mer frequency, TF over GST control) | 1.36 fold enrichment (6-mer frequency, TF over GST control)
CTGCTC | 1.29 fold enrichment (6-mer frequency, TF over GST control) | 1.43 fold enrichment (6-mer frequency, TF over GST control) | 1.28 fold enrichment (6-mer frequency, TF over GST control) | 1.26 fold enrichment (6-mer frequency, TF over GST control) | 1.29 fold enrichment (6-mer frequency, TF over GST control) | 1.29 fold enrichment (6-mer frequency, TF over GST control) | 1.22 fold enrichment (6-mer frequency, TF over GST control) | 1.16 fold enrichment (6-mer frequency, TF over GST control)
CCTGTT | 1.66 fold enrichment (6-mer frequency, TF over GST control) | 1.79 fold enrichment (6-mer frequency, TF over GST control) | 1.8 fold enrichment (6-mer frequency, TF over GST control) | 2.09 fold enrichment (6-mer frequency, TF over GST control) | 1.63 fold enrichment (6-mer frequency, TF over GST control) | 2.1 fold enrichment (6-mer frequency, TF over GST control) | 1.9 fold enrichment (6-mer frequency, TF over GST control) | 1.73 fold enrichment (6-mer frequency, TF over GST control)
ATGGTT | 1.27 fold enrichment (6-mer frequency, TF over GST control) | 1.36 fold enrichment (6-mer frequency, TF over GST control) | 1.36 fold enrichment (6-mer frequency, TF over GST control) | 1.18 fold enrichment (6-mer frequency, TF over GST control) | 1.27 fold enrichment (6-mer frequency, TF over GST control) | 1.27 fold enrichment (6-mer frequency, TF over GST control) | 1.34 fold enrichment (6-mer frequency, TF over GST control) | 1.3 fold enrichment (6-mer frequency, TF over GST control)
CTGACT | 1.33 fold enrichment (6-mer frequency, TF over GST control) | 1.22 fold enrichment (6-mer frequency, TF over GST control) | 1.42 fold enrichment (6-mer frequency, TF over GST control) | 1.22 fold enrichment (6-mer frequency, TF over GST control) | 1.33 fold enrichment (6-mer frequency, TF over GST control) | 1.32 fold enrichment (6-mer frequency, TF over GST control) | 1.28 fold enrichment (6-mer frequency, TF over GST control) | 1.24 fold enrichment (6-mer frequency, TF over GST control)
